This note sets out measurements from the supplement of paper PMC11006884.

Compound in the assay: COC(=O)C#Cc1ccccc1 [methyl 3-phenylpropiolate]
Kind of assay: log2 ratio of iodoacetamide-alkyne labeling of the cysteine site, DMSO over compound (competition); higher = stronger covalent engagement of the cysteine by the compound, active = 1 or more. To be noted: 500 µM; treatment time 1 h; system: HEK293T cell lysate. The method in brief:
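HEK293T lysate at 2 mg/mL was treated with vehicle or electrophile (500 µM) for 1 h at ambient temperature, then labelled with iodoacetamide alkyne (1 h), clicked to sCIP-TMT reagents, pooled, digested with trypsin overnight at 37 °C, enriched on streptavidin and eluted with acid. Peptides were analysed by Orbitrap Eclipse LC-MS/MS with FAIMS and quantified in FragPipe, using duplicate channels and three replicates, with cysteines quantified in only one replicate excluded. The log2 competition ratio for each cysteine is the mean control-channel reporter intensity divided by the mean compound-channel reporter intensity.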

Targets with a hit are over-represented here; the source holds about 6,500 in all. About 2% of all pairs of compound and target were hits. Values without a mark were called inactive.

Chain of UniProt P11717 (P11717 whole entry, looked up): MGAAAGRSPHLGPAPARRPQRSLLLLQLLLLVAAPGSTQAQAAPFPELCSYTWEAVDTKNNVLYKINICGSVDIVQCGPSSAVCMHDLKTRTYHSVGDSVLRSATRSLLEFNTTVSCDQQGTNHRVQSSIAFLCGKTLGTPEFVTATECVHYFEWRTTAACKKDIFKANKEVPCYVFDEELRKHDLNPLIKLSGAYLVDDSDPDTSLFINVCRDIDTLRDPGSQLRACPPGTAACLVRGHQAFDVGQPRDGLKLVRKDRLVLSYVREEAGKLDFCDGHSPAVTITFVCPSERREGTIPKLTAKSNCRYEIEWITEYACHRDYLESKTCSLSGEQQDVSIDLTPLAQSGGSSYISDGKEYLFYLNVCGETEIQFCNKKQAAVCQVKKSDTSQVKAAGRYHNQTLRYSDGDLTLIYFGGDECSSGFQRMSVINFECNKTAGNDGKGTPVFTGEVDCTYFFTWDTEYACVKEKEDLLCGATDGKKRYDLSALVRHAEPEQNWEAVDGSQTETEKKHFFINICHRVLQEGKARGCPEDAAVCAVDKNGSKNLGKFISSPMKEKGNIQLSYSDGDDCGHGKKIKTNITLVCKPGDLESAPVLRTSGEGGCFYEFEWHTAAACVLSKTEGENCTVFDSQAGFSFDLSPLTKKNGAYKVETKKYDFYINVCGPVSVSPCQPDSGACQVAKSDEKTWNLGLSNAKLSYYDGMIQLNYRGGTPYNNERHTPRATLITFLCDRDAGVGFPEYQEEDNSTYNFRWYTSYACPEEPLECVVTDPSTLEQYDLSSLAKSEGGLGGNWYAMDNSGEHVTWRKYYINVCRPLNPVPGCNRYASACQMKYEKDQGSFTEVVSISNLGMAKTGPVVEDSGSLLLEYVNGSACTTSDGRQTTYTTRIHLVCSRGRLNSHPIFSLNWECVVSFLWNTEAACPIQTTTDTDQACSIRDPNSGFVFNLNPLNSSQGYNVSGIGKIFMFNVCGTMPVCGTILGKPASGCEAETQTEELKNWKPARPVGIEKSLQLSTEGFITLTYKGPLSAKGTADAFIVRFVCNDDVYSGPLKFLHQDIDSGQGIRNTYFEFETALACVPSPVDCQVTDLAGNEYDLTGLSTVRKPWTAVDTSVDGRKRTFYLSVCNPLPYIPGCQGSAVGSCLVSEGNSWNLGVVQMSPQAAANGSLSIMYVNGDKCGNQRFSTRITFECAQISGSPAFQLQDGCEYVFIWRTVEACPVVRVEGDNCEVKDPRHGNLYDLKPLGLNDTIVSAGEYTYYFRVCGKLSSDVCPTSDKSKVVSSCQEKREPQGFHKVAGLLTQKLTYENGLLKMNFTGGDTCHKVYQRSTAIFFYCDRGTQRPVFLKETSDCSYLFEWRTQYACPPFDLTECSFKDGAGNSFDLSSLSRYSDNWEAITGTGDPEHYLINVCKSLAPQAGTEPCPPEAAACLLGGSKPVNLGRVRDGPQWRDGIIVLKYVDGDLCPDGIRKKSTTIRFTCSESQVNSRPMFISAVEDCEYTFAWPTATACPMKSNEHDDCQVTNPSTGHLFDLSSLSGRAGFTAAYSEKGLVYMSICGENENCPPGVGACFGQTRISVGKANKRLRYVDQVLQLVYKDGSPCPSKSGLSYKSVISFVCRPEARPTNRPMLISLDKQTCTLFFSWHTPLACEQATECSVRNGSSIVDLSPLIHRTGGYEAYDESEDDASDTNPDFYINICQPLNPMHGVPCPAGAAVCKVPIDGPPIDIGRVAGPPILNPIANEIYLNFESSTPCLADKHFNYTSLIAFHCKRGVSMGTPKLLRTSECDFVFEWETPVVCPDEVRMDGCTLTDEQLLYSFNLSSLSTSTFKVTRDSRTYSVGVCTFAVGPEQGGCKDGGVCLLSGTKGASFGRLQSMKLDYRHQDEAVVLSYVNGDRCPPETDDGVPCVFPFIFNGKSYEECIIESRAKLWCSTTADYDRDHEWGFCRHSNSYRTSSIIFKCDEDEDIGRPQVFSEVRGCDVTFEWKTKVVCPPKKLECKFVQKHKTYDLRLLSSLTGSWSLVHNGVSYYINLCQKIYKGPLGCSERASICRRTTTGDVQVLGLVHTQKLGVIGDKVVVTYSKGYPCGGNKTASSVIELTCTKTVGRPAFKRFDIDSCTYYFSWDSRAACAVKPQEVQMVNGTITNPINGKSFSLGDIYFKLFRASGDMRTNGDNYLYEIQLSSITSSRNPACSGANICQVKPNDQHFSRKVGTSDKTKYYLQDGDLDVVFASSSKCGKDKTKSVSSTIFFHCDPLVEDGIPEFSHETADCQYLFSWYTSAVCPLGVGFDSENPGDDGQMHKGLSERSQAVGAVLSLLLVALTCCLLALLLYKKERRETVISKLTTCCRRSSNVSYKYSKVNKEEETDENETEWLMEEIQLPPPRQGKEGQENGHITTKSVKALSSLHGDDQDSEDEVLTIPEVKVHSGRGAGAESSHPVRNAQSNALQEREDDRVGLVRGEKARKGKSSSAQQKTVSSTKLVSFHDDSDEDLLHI
Chain of UniProt P11586 (P11586 whole entry, looked up): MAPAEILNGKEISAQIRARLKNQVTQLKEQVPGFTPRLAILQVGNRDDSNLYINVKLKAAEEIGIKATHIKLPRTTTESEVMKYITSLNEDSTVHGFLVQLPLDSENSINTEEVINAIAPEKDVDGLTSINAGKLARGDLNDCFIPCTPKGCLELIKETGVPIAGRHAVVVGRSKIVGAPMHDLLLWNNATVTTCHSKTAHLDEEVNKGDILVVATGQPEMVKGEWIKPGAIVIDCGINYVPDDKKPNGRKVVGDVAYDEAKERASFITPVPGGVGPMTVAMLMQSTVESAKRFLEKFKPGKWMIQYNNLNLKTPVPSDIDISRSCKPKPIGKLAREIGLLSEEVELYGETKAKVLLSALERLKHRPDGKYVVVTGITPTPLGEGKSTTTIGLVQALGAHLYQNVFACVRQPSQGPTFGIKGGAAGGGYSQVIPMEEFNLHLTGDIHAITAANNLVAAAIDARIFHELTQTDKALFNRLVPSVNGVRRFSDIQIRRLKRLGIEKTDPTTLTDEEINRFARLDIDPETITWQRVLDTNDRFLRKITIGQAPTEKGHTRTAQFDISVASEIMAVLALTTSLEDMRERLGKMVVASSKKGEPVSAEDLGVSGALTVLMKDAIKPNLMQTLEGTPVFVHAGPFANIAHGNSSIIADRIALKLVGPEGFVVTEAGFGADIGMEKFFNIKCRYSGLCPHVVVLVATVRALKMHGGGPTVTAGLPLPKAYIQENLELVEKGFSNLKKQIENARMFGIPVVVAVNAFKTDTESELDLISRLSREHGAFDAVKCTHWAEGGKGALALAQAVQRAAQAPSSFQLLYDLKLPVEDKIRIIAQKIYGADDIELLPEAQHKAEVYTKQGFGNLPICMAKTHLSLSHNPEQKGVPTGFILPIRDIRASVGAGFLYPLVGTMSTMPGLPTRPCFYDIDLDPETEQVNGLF
Chain of UniProt P07814 (P07814 whole entry, looked up): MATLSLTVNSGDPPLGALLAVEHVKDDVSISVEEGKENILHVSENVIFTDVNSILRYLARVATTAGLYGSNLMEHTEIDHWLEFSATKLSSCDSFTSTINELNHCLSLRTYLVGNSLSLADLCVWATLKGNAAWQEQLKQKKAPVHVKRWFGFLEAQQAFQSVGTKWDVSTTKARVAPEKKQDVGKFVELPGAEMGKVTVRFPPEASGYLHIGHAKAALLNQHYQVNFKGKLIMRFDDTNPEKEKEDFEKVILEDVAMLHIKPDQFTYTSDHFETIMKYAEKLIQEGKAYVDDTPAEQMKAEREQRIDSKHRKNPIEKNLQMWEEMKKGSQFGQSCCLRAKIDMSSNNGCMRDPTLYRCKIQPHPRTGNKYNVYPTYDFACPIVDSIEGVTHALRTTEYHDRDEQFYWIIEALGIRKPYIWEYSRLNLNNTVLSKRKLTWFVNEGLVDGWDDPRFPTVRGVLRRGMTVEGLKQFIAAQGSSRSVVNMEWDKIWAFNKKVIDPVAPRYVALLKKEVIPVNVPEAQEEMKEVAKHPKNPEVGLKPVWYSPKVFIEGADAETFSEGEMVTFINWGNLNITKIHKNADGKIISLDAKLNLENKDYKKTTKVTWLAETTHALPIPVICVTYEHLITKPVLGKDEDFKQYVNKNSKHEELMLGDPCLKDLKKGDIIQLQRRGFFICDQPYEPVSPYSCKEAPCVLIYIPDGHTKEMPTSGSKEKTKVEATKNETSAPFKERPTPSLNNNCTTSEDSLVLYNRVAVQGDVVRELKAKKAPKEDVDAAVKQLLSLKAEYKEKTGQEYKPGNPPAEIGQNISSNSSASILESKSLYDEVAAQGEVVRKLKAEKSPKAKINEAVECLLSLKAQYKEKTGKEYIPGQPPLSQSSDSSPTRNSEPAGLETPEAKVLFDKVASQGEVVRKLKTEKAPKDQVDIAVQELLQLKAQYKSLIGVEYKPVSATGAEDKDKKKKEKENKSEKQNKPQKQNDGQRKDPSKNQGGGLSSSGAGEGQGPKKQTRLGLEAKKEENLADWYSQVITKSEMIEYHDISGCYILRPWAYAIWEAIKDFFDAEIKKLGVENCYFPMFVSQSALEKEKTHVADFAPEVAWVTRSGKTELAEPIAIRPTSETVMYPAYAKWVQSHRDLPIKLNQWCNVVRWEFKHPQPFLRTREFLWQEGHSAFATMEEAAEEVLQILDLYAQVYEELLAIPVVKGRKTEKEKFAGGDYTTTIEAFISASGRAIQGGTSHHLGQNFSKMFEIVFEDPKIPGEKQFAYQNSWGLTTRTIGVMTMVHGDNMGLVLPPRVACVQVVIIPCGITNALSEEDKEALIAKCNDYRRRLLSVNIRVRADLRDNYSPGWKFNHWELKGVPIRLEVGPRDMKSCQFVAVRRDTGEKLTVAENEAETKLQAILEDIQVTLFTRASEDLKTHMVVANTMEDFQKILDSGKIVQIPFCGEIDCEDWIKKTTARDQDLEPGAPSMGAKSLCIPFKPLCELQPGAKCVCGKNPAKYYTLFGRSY

As to MSN C284 (UniProt P26038), the “log2 ratio of iodoacetamide-alkyne labeling” value (“log2 ratio” for short) was -0.16. For UniProt O95071_C739, the “log2 ratio” value is 0.0375.

In the case of DNMT1 C1226 (UniProt P26358), the “log2 ratio” value is -0.0963. In the case of MAP4K4 C202 (UniProt O95819), the “log2 ratio” value is 0.624. As for UniProt O96017_C539, the “log2 ratio” value was 0.494. The result for FH C333 (UniProt P07954) reads 0.338. In the case of BSG C242 (UniProt P35613), the “log2 ratio” value was 0.215. Take PFKL C170 (UniProt P17858): the “log2 ratio” value is 0.343. The value for RCC1 C93 (UniProt P18754) was 0.14; that for RPS17 C35 (UniProt P08708) was -0.00485; that for RPS5 C66 (UniProt P46782) was 2.5 (active). On to UniProt P23610_C62, for which the “log2 ratio” value was 0.0767. Turning to FASN C1118 (UniProt P49327), the “log2 ratio” value is 0.203.

For the target FASN C1127 (UniProt P49327), the “log2 ratio” value was 0.394. The value for PEX5 C11 (UniProt P50542) was 0.204; that for CCT4 C252 (UniProt P50991) was -0.0169; that for GYS1 C699 (UniProt P13807) was 0.526. The result for IDH2 C154 (UniProt P48735) reads 0.393; that for RRM1 C352 (UniProt P23921), 0.357. The value for LRPPRC C208 (UniProt P42704) was 0.123; that for UniProt O96017_C385 was 0.227; that for PCYT1A C73 (UniProt P49585) was 0.921. In the case of SLC25A5 C160 (UniProt P05141), the “log2 ratio” value is 0.177. Regarding RPL14 C42 (UniProt P50914), the “log2 ratio” value was 1.82 (active).

Turning to TTK C322 (UniProt P33981), the “log2 ratio” value was 1.29 (active). As for VDAC2 C8 (UniProt P45880), the “log2 ratio” value is 0.376.

For PTPN2 C330 (UniProt P17706), the “log2 ratio” value was 0.608.

With MTHFD2 C145 (UniProt P13995), the “log2 ratio” value is 0.057.

On to CNP C111 (UniProt P09543), for which the “log2 ratio” value is 0.0267. Consider JUP C90 (UniProt P14923), for which the “log2 ratio” value was 0.305. On to AARS C723 (UniProt P49588), for which the “log2 ratio” value is 0.264. Consider UniProt P28482_C254, for which the “log2 ratio” value is -0.0158. With EPRS C92 (UniProt P07814), the “log2 ratio” value is 0.571. For the target FBL C268 (UniProt P22087), the “log2 ratio” value was 0.27. On to IMPDH2 C140 (UniProt P12268), for which the “log2 ratio” value was 1.11 (active). For the target ACAA1 C177 (UniProt P09110), the “log2 ratio” value was 0.162. For the target BPNT1 C206 (UniProt O95861), the “log2 ratio” value is 0.27. Regarding LMNB1 C198 (UniProt P20700), the “log2 ratio” value is 0.109. As for ACSL3 C652 (UniProt O95573), the “log2 ratio” value was -0.112.

On to CAPN2 C301 (UniProt P17655), for which the “log2 ratio” value was 2.17 (active). CAST C413 (UniProt P20810): the “log2 ratio” value was 0.756. Take CRKL C249 (UniProt P46109): the “log2 ratio” value is 1.61 (active). The result for ADD1 C253 (UniProt P35611) reads 0.101. On to UniProt P42677_C77, for which the “log2 ratio” value was 1.73 (active). As to RNH1 C85 (UniProt P13489), the “log2 ratio” value is 0.0022. MTHFD1 C143 (UniProt P11586): the “log2 ratio” value was -0.0254. In the case of ACAA2 C128 (UniProt P42765), the “log2 ratio” value was 1.22 (active).

For the target SLC7A1 C628 (UniProt P30825), the “log2 ratio” value was 0.105. The result for STIP1 C339 (UniProt P31948) reads 0.0728; that for EIF2S3 C105 (UniProt P41091), 0.341. TMPO C280 (UniProt P42166): the “log2 ratio” value was 1.09 (active).

On to UROD C308 (UniProt P06132), for which the “log2 ratio” value was 0.28. CAMLG C123 (UniProt P49069): the “log2 ratio” value was 0.308. The value for PHKA1 C1082 (UniProt P46020) was 0.236; that for PPP2R1A C377 (UniProt P30153) was 0.919. The result for RANGAP1 C303 (UniProt P46060) reads 0.47. Turning to PML C338 (UniProt P29590), the “log2 ratio” value is 0.413. For the target HNRNPA3 C85 (UniProt P51991), the “log2 ratio” value was 0.23. UniProt P49840_C398: the “log2 ratio” value was 0.241.

Regarding IGF2R C2232 (UniProt P11717), the “log2 ratio” value is 1.08 (active). As for MPG C56 (UniProt P29372), the “log2 ratio” value was 1.66 (active).
